# Screening data: PubChem BioAssay, several laboratories
# A selection: hits, their analogues and other compounds. The true share with any hit is near 2.2%.
# TWEAK-Fn14 inh: TWEAK-Fn14 signaling inhibition; inhibition, % at 10 µM; hit rate 2% among 360,000; TWEAK-stimulated Fn14 reporter cells, luciferase luminescence, 8 h; AID 1159606; in the data active means inhibition above about 50%
# LGR2 inh: inhibitors of bursicon-induced Drosophila LGR2 receptor cAMP signaling; HEK293 LGR2, CRE-luciferase, bursicon-stimulated, 4 h; inhibition, % at 9.99 µM; hit rate 0.35% among 380,000; AID 720647;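 active means drop in luminescence signal, shown as inhibition above about 50% in the replicate tests, limit read from the data, passing the limit was not always enough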;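 further: agonist challenge used bursicon conditioned medium at about half maximal strength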
# TROY NFkB inh: blocks TROY-dependent signaling in reporter cells; AID 1347056; inhibition, % at 10 µM; hit rate 0.98% among 360,000; Q293 LMP1-TROYcd NF-kB luciferase reporter, 4 h;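 active means compounds whose plate-normalised and pattern-corrected inhibition of the luciferase reporter signal at the single screening dose is 50% or more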
# HSP90 refold inh: blocks HSP90-mediated luciferase refolding in reticulocyte lysate; AID 1789; inhibition, % at 5.6 µM; Rabbit reticulocyte lysate, luciferase refolding luminescence, 3 h; hit rate 0.91% among 290,000;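 active means inhibition above the screen-wide mean plus 3 SD, computed separately per campaign, cut at about 16% in these data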;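 further: 0% = DMSO wells and 100% = 60 µM geldanamycin wells; inhibitors lower the luminescence because luciferase stays unfolded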
# * = called active by the depositor; x = not tested or not shown.
SMILES,TWEAK-Fn14 inh,LGR2 inh,TROY NFkB inh,HSP90 refold inh
Cc1ccc(C(=O)SC2=NCCS2)cc1,60*,13,49,-1
CC(Oc1ccc(Br)cc1)C(=O)Nc1nc(-c2ccccn2)cs1 (stereo not drawn),-51,17,61*,4
CCC(=O)NC[C@H]1[C@H](c2ccc(-c3cccc(F)c3)cc2)[C@@H](CO)N1C(=O)CC,x,-16,x,x
Cc1[nH]c2ccccc2c1C(=O)CN1CCCCC1C (stereo not drawn),79*,x,x,1
O=C(NCc1ccco1)c1nc2c(nnn2Cc2ccccc2Cl)c(=O)[nH]1,85*,93*,85*,2
COc1cc(/C=C2\SC(=O)N(Cc3ccc(Cl)cc3)C2=O)cc([N+](=O)[O-])c1O,56*,4,55*,0
Cc1ccc(Nc2nc(NCc3ccco3)c3ccccc3n2)cc1,85*,96*,70*,4
CCCc1[nH]c2ccc(C#N)cc2c1CCC,39,10,53*,0
CCN(CC)c1ccc(C(=C2C=CC(=[N+](CC)CC)C=C2)c2ccc(N(CC)CC)cc2)cc1,103*,x,91*,x
CO[C@@H]1CN(C)C(=O)c2ccc(NC(=O)C3CCOCC3)cc2OC[C@@H](C)N(S(=O)(=O)c2ccc(C)cc2)C[C@H]1C,x,10,x,x
O=C1c2ccccc2C(=O)c2[nH]cnc21,-11,9,-8,-1
CC(C)C(=O)Nc1ccc2c(c1)C(=O)N(C)[C@@H]1CC[C@H](CC(=O)NCC3CC3)O[C@H]1CO2,x,-14,x,x
Cc1ccsc1CNc1ncnc2ccc(-c3c(C)noc3C)cc12,81*,4,44,x
C[C@H](CO)N1C[C@H](C)[C@H](CN(C)S(=O)(=O)CC(F)(F)F)OCc2ccccc2-c2c(n(C)c3ccccc23)C1=O,x,6,x,x
O=C(O)CCn1cc(/C=C\C(=O)c2ccc(Cl)cc2)c(-c2cccc(Br)c2)n1,64*,11,21,-6
Cc1cc2nc(-c3ccc(SCc4ccc(C#N)cc4)nc3)[nH]c2cc1C,58*,8,47,4
O=C(CCl)N(c1ccccc1)C1CCCCC1,33,94*,6,-6
CC(C)(C)Cc1nnc(NS(=O)(=O)c2ccc(F)cc2)s1,0,x,-14,0
O=C(C[C@H]1CC[C@@H](NC(=O)C2CCOCC2)[C@@H](CO)O1)Nc1ccccc1,x,3,x,x
NC(=O)c1c(NC(=O)c2ccccc2)sc2c1CCc1ccccc1-2,56*,-95,-30,6
CCCn1c(C)cc(C(=O)COC(=O)c2cc(=O)[nH]c3ccccc23)c1C,-21,-60,-20,x
COC(=O)c1ccc(Nc2cc(C)nc3ccc(C)cc23)cc1,-16,74*,-25,4
COc1ccccc1CNC(=O)C[C@H]1C[C@@H]2c3cc(NC(=O)Nc4ccccc4F)ccc3O[C@@H]2[C@@H](CO)O1,x,3,x,x
Cc1ccccc1-c1cnc2c(c1)C(=O)N([C@H](C)CO)C[C@@H](C)[C@@H](CN(C)CC1CCOCC1)O2,x,-5,x,x
CC1(c2nnnn2-c2ccc3c(c2)OCCO3)CCC(=O)N1CCc1ccccc1F (stereo not drawn),68*,13,37,x
SMILES,TWEAK-Fn14 inh,LGR2 inh,TROY NFkB inh,HSP90 refold inh
CCc1nnc(N/N=C/c2cc(Br)c(O)cc2O)n1N,-1,7,16,7
O=C(N/N=C/c1cc(O)ccc1[N+](=O)[O-])c1ccc2c(c1)OCCO2,-6,-3,-45,3
O=C(O)CCCCCn1c(SCC(=O)c2ccc(O)c(O)c2)nc2ccsc2c1=O,17,29,-1,2
Cc1ccc(NS(=O)(=O)c2cccc(C(=O)N/N=C/c3c(C)nn(-c4ccccc4)c3N3CCCC3)c2)c(C)c1,57*,14,14,5
O=C(Nc1cccc(Cl)c1)Nc1nnc(-c2ccncc2)s1,76*,54*,50*,4
C[C@@H]1CN([C@H](C)CO)C(=O)CCCn2cc(nn2)CO[C@H]1CN(C)C(=O)Nc1ccc(N2CCN(C)CC2)cc1,x,-1,x,x
C[C@@H]1CCCCO[C@H](CN(C)CC2CC2)[C@@H](C)CN([C@@H](C)CO)C(=O)c2cc(NS(=O)(=O)c3cccs3)ccc2O1,x,-1,x,x
O=C(N[C@H]1CC[C@H](CCn2cc(C3(O)CCCC3)nn2)O[C@@H]1CO)C1CC1,x,11,x,x
S=c1nccc(-c2ccc3c(c2)CCO3)[nH]1,3,4,-2,0
CCOC(=O)N1CCc2cc(OC)c(OC)c3c2c1cc1cc(OC)c(OC)cc13,54*,18,15,x
COc1ccc(Cl)cc1S(=O)(=O)NCc1cccnc1,-9,-10,5,-1
CC(=O)OCC(=O)[C@@]1(O)CCC2C3CCC4=CC(=O)CCC4(C)C3C(=O)CC21C (stereo partly drawn),-4,9,26,-3
O=C1c2ccccc2C(=O)C1c1ccc2ccccc2n1,95*,x,49,0
